Assay results from paper PMC4552634, “A New Set of Chemical Starting Points with Plasmodium falciparum Transmission-Blocking Potential for Antimalarial Drug Discovery” (PLoS ONE, 2015).
Among all 13,000 compounds or so, about 3,200 (25%) showed an effect of 50% or more. The list shows a part of the results.

Tested on: P. falciparum stage V gametocytes
Design: BacTiter-Glo ATP luminescence viability of purified stage V gametocytes in 384-well plates, per cent inhibition versus DMSO
Conditions: 48 h, 5 µM; inhibitor

SMILES	% Inhibition [%]
CC(C)Oc1ccc(C=CC(=O)Nc2noc3ccccc23)cc1 [TCMDC-125292]	41.66
CC(C)Sc1ccc(Cl)cc1CON1C(N)=NC(N)=NC1(C)C [TCMDC-131322]	57.4
COc1cccc(NC(=O)NC2CCN(CCCCCNC(=O)/C=C/c3ccc(Cl)c(Cl)c3)CC2)c1 [TCMDC-139388]	31.25
CC(C)COc1ccc(Cl)cc1Cc1ccc(-c2nc3c(F)c(F)ccc3[nH]2)o1 [TCMDC-136562]	72.75
CCn1ccc2c(N3CCCCS3(=O)=O)cc(C(=O)N[C@@H](Cc3ccccc3)[C@H](O)CNC(C)(C)CCCC(C)C)cc21 [TCMDC-135311]	61.66
CC[C@H]1CN2CC[C@@H]1C[C@H]2[C@H](O)c1cc(-c2ccccc2)nc2ccc(O)cc12 [TCMDC-141380]	89.63
O=C(/C=C/c1ccc(Cl)c(Cl)c1)NCCCCCN1CCC(NC(=O)Nc2cc(Cl)ccc2Cl)CC1 [TCMDC-135726]	-46.31
Fc1ccc2nc(-c3ccc(-c4ccc(CN5CCN(CCN6CCOCC6)CC5)cc4)s3)[nH]c2c1 [TCMDC-133935]	8.438
CC[C@H]1CN2CC[C@H]1C[C@H]2[C@H](O)c1ccnc2ccc(O)cc12 [TCMDC-131425]	22.33
CN(CCN(C)C(=O)NCc1ccccc1)C(=O)NCc1ccccc1 [TCMDC-138997]	-5.894
O=C(c1cccc(Br)c1)N1CCN(c2ccc([N+](=O)[O-])c(NC3CC3)c2)CC1 [TCMDC-123536]	60.19
COc1ccc(CCCN2C(=O)C(c3ccccc3)(c3ccccc3)N=C2N)cc1 [TCMDC-136503]	-39.16
NC1CCN(c2cnn(Cc3cccc(NC(=O)Nc4ccc(-c5ccccc5)cc4)c3)c(=O)c2Cl)CC1 [TCMDC-141930]	54.32
COc1ccc2ncc(F)c(NC(=O)C3CCC(NCc4cc5c(F)cccc5[nH]4)CC3)c2n1 (stereo not drawn) [TCMDC-136354]	-14.12
CCCN1CCN(CCCNC(=O)c2cc3c(-c4ccc(Cl)cc4)nn(C)c3s2)CC1 [TCMDC-124731]	12.34
COc1cc(Cc2cnc(N)nc2N)cc(OCCCCCC(N)=O)c1OC [TCMDC-137361]	38.24
CC(C)(C)N1CCC(N(Cc2ccc(-c3ccc(C(F)(F)F)cc3)cc2)C(=O)Cn2c(CCc3cccc(F)c3F)cc(=O)c3ccccc32)CC1 [TCMDC-136007]	109.9
COc1ccc(Cn2c(SCc3ccc(C)cc3)nc3cc(OC)c(OC)cc3c2=N)cc1Cl [TCMDC-125587]	96.33
CC(=O)N(C)c1cccc(C(=O)Nc2cccc(-c3ccc(-c4nc5ccc(C(F)(F)F)cc5[nH]4)cc3)c2)c1 [TCMDC-137073]	81.14
O=C(Nc1ccc2nc3n(c(=O)c2c1)CCCCC3)C(=O)N1CCC(Cc2ccccc2)CC1 [TCMDC-125294]	-23.73
COc1ccc(-n2ccnc2)cc1CNC1CCN(CC2Cn3c(=O)ccc4ccc(F)c2c43)CC1 (stereo not drawn) [TCMDC-134407]	-10.31

SMILES	% Inhibition [%]
Cc1ccc(Cl)cc1N1CCN(CCCNC(=O)C2CCN(c3nc4ccccc4[nH]3)CC2)CC1 [TCMDC-124405]	57.08
O=C(Nc1ccc(C(=O)N(Cc2ccc3c(c2)OCO3)C2CCCC2)cc1)c1cccs1 [TCMDC-125341]	18.48
Cc1noc(-c2ccccc2)c1NC(=O)NC1CCN(CCCCCNC(=O)/C=C/c2ccc(Cl)c(Cl)c2)CC1 [TCMDC-135890]	-22.75
Cc1ccc(-c2nnc(Nc3ccc(OCC(N)=O)cc3)c3ccccc23)cc1S(=O)(=O)NCC1CCCO1 (stereo not drawn) [TCMDC-125617]	-6.517
Nc1nc2c(c(=O)[nH]1)-c1cccc(Br)c1CC2 [TCMDC-137755]	-6.306
COc1ccc2nccc([C@@H](O)CN3CCC(NCc4ccc5nc[nH]c(=O)c5c4)CC3)c2c1 [TCMDC-140981]	0.6377
O=[N+]([O-])c1cccc(CNCC2CCN(CCc3ccccc3)CC2)c1 [TCMDC-141210]	2.081
O=C(c1ccccc1N=Nc1c(-c2ccccc2)[nH]n(-c2ccccc2)c1=O)N1CCOCC1 [TCMDC-125746]	-15.29
COc1ccc(CC(=O)NC2CCN(c3ccnc4cc(Cl)ccc34)C2)cc1 (stereo not drawn) [TCMDC-133665]	-28.04
CC(=O)Nc1ccc(C(=O)Nc2cccc(-c3cccc(-c4nc5ccc(F)cc5[nH]4)c3)c2)cn1 [TCMDC-136824]	-57.69
COc1ccc(-c2cc3ncn(CC(=O)N4CCN(c5cccc(OC)c5)CC4)c(=O)c3s2)cc1 [TCMDC-125255]	66.27
O=C1C(=Cc2cc(Cc3ccccc3)ccc2O)SC(=S)N1Cc1ccccc1 [TCMDC-124107]	17.72
O=C(/C=C/c1ccc(Cl)cc1)NCCCCCN1CCN(C(=O)C=Cc2ccc(Cl)c(Cl)c2)CC1 [TCMDC-135914]	71.52
CC(C)CC(NC(=O)c1cccc(OCCN2CCOCC2)c1)C(=O)NC(/C=N/NC(=O)c1ccccc1)CCc1ccccc1 (stereo not drawn) [TCMDC-135464]	15.6
COc1cc(Cc2cnc(N)nc2N)cc(OCCCc2cc(OCc3ccccc3)no2)c1OC [TCMDC-138084]	0.05649
O=S(=O)(c1cccc2cccnc12)N1CCN(C2CCCCC2)CC1 [TCMDC-123840]	8.014
COc1cc(OC)cc(C(=O)Nc2nc(-c3ccc(NC(=O)c4ccccc4)cc3)cs2)c1 [TCMDC-125112]	-27.73
CC(=O)Oc1c(C2C=CCCC2)c(OC(C)=O)c2ccccc2c1OC(C)=O (stereo not drawn) [TCMDC-138176]	9.671
Cc1ccc(NC(=O)c2cccc(CN3CCCN(Cc4cccc(O)c4)CC3)c2)cc1F [TCMDC-135959]	-11.31
O=S(=O)(Nc1ccc(CCN2CCC(N3CCCCC3)CC2)cc1)c1ccc(Cl)cc1 [TCMDC-134078]	45.94
Cc1ccc(NC(=O)c2cnc(N3CCN(c4ccncc4)CC3)c(Cl)c2)cc1 [TCMDC-134603]	7.543
